S1P4 agonist – S1P4 receptor agonists, primary screen, cell-based; activation, % at 4.98 µM; 0.35% of 220,000 active; S1P4-expressing cell line, agonist reporter assay; AID 1509, 2009; Sphingosine 1-phosphate receptor 4 (Homo sapiens), O95977; in the data active = activation above about 11%;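 also: 0% = DMSO vehicle and 100% = reference agonist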
Hsp70 activator – Hsp70 transcriptional activators, primary screen, cell-based, HeLa, Hsp70 promoter luciferase, luminescence, 10 µM; HeLa Hsp70 promoter luciferase reporter; scaled: vehicle 0, proteasome-inhibitor control 100%; activation, % at 10 µM; 0.04% of 200,000 active; AID 1203, 2008;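 active = activation above the mean across all tested compounds plus 3 SD, cutoff set per campaign, cut at about 5.5% in these data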;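 also: 100% = MG132 at 30 µM as the positive control and 0% = DMSO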
S1P4 antagonist – S1P4 receptor antagonists, primary screen, cell-based. inhibition, % at 4.98 µM. S1P4-expressing cells, antagonist mode, reporter read-out. Sphingosine 1-phosphate receptor 4 (Homo sapiens), O95977. 0.26% of 220,000 active; in the data active = inhibition above about 29%;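 also: 0% = wells stimulated with agonist and 100% = vehicle wells without agonist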
Pf gametocyte – late stage P. falciparum gametocyte viability inhibitors, primary screen, ATP luminescence, HTS; P. falciparum stage V gametocytes, 24 h; inhibition, % at 10.9 µM; 0.065% of 150,000 active; AID 743093, 2013;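 active = inhibition above the mean plus 3 SD of compounds within the control limits, set per campaign, cut at about 38% in these data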;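 also: 0% = DMSO wells and 100% = medium only without gametocytes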
S1P3 antagonist – S1P3 receptor antagonists, primary screen, cell-based; 0.27% of 170,000 active; CHO S1P3 NFAT-BLA reporter, FRET fluorescence, antagonist mode; inhibition, % at 4.98 µM;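 active = inhibition above the plate cutoff, the mean inhibition of test wells on that plate plus 3 SD, cut at about 28% in these data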;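 also: cells challenged with S1P at its EC80 of 0.8 µM; blue over green emission ratio from cleaved BLA substrate after 4 h stimulation; 0% = S1P-stimulated wells and 100% = unstimulated DMSO-only wells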
S1P4 antag cf – S1P4 receptor antagonists, human, confirmation, cell-based. 71% of 520 active. inhibition, % at 4.98 µM. shares compounds with S1P4 antagonist. S1P4-expressing cell line, antagonist mode, reporter read-out; in the data active = inhibition above about 30%
S1P1 antagonist – S1P1 receptor antagonists, human, counter-screen for S1P4 antagonist project, cell-based; shares compounds with S1P4 antagonist; cell-based S1P1 antagonist counterscreen, inhibition; inhibition, % at 4.98 µM; 37% of 520 active; AID 1564, 2009; in the data active = inhibition above about 40%;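 also: receptor stimulated with S1P near its EC80; 0% = agonist stimulated wells and 100% = vehicle only wells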
Target sequence (P21453 whole entry, looked up): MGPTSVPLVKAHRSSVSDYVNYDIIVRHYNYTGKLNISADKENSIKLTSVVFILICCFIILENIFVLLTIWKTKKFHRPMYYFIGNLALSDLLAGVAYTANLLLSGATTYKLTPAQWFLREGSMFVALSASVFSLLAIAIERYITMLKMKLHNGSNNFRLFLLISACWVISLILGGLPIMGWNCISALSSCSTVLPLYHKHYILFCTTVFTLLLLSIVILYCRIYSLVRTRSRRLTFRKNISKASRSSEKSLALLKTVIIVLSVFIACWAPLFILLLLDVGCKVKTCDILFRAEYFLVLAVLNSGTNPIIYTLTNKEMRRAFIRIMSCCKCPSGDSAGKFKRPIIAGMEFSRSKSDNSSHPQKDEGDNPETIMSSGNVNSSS
An asterisk follows results filed as active; · = no result given. A selection: hits, their analogues and other compounds. The true share with any hit is near 0.83%.

SMILES | S1P4 agonist | Hsp70 activator | S1P4 antagonist | Pf gametocyte | S1P3 antagonist | S1P4 antag cf | S1P1 antagonist
COC(=O)[C@]1(Cc2ccccc2)N[C@H](c2ccc(-c3cc(C(C)=O)cs3)cc2)[C@@H]2C(=O)N(C)C(=O)[C@@H]21 | · | · | · | -4 | · | · | ·
c1ccc(-c2csc3ncnc(NCCCN4CCOCC4)c23)cc1 | 1 | 0 | -22 | · | · | · | ·
O=C(C=C=Nc1ccccc1)C(=O)N=C=Cc1ccccc1 | 0 | · | 42* | -19 | 11 | 106* | 24
CCCOC(=O)c1ccc(Oc2cn[nH]c2-c2ccc(O)cc2O)cc1 | 0 | · | -8 | 0 | -1 | · | ·
CCOC(=O)c1ccc(NC(=O)Cn2ncc(Cl)c(Cl)c2=O)cc1 | -2 | 5.8* | 37* | -6 | -5 | 123* | 78*
Cc1cc(/C=N/n2cnnc2)c(C)n1-c1ccc(Cl)cc1Cl | -3 | 0 | -50 | · | 37 | · | ·
COc1ccccc1-c1cc(C(=O)Nc2c(F)cc(F)cc2Br)no1 | -1 | 0 | 41* | 21 | 12 | 42* | 16
CCc1nnc(N/N=C/c2ccccc2Cl)n1N | -1 | 0 | 40* | · | · | 4 | -3
O=c1c2ccccc2n(CC(O)CN2CCCCC2)c2ccccc12 (configuration not stated) | 7 | · | -24 | -42 | -9 | · | ·
C/C(=N/NC(=O)c1cccc(N2CCCC2=O)c1)c1ccncc1 | 0 | 0 | -9 | -14 | -12 | · | ·
Cc1ccc(C(=O)NCCOc2cccc(C)c2)cc1 | 2 | 0 | 5 | 5 | 3 | · | ·
COc1ccc(OC)c2c1C(=O)C(Cl)=C(Cl)C2=O | 1 | · | 56* | -42 | 31* | 107* | 74*
C=CCn1c(Sc2ncc([N+](=O)[O-])s2)n[nH]c1=O | 4 | · | 69* | 11 | 2 | 111* | 51*
Cc1cc(C)nc(/N=C(\N)Nc2ccc([N+](=O)[O-])cc2)n1 | 0 | 0 | -5 | 19 | -18 | · | ·
N#CCSc1nnc(SCC#N)s1 | 0 | · | 32* | 1 | 6 | 15 | 2
O=S(=O)(NC1CCCCC1Oc1ccccc1)c1ccc(Cl)cc1 (configuration not stated) | -1 | 0 | -17 | · | 7 | · | ·
CC(=O)n1cc(N(C(=O)CCl)c2ccccc2)c2ccccc21 | 0 | · | 42* | 7 | 13 | 100* | 40
Cc1cccc(OCC(=O)NC(Cc2c[nH]c3ccccc23)C(=O)O)c1C (configuration not stated) | 0 | 0 | -23 | -8 | 15 | · | ·
CC(C)(C)OC(=O)N1CCN(c2ccc([N+](=O)[O-])cc2)CC1 | -1 | 0 | -18 | 4 | 0 | · | ·
Cc1cc(C)n(-c2cc(N3CCN(S(=O)(=O)c4ccc(Cl)cc4)CC3)ccc2[N+](=O)[O-])n1 | -1 | 0 | 60* | 26 | -3 | 14 | 26
CC(NC(=O)Cn1ncc(Cl)c(Cl)c1=O)C12CC3CC(CC(C3)C1)C2 (configuration not stated) | -2 | 1 | 51* | · | -10 | -19 | -11
CN(C)/N=C/C=C1\CC/C(=C\c2ccc(Br)cc2)C1=O | -1 | 0 | 30* | · | · | 11 | 13
CCc1ccccc1NC(=O)CN(C)C(=O)Cn1ncc(Cl)c(Cl)c1=O | 2 | 0 | 38* | -5 | 1 | 107* | 57*
COc1ccc(C(=O)O/N=C/c2ccc(S(=O)(=O)c3ccc(Cl)cc3)nc2)cc1 | · | · | · | -3 | · | · | ·
CC1=CC(=O)C(C(C)C)=C/C1=N/OS(=O)(=O)c1ccccc1 | 0 | · | 38* | 10 | 6 | 79* | -19
SMILES | S1P4 agonist | Hsp70 activator | S1P4 antagonist | Pf gametocyte | S1P3 antagonist | S1P4 antag cf | S1P1 antagonist
Cc1cc(C(=O)CN2C(=O)C(=O)N(Cc3ccccc3)C2=O)c(C)n1CC1COc2ccccc2O1 (configuration not stated) | -1 | 0 | -15 | 6 | -16 | · | ·
CNC(=O)c1nnsc1S(=O)(=O)c1ccc(Cl)cc1 | -3 | 0 | 61* | -2 | -4 | 103* | 76*
COc1ccc(CCNC(=O)c2ccccc2NC(=O)c2ccco2)cc1OC | 0 | 1 | 30* | · | 10 | 8 | 1
N#CCCN1CCN(Cc2cc(-c3ccccc3)ccc2O)CC1 | -1 | 0 | 39* | · | -21 | 14 | 20
S=C1Cc2ccccc2N1 | 1 | · | 35* | 12 | -7 | 110* | 44*
COc1ccccc1-c1cc2nc(C)c(CCC(=O)NCc3ccc(F)cc3)c(C)n2n1 | 1 | · | -3 | -12 | 0 | · | ·
O=C(CN1CCN(Cc2ccccc2)CC1)N/N=C/c1ccc(Br)s1 | 1 | · | 11 | 17 | -2 | · | ·
O=C1C(Cc2ccc3[nH]ccc3c2)NC(=S)N1c1ccccc1 (configuration not stated) | 0 | · | 8 | -20 | -7 | · | ·
CN(C)/C=C/C(=O)c1cnc(-c2ccccc2)s1 | 1 | 0 | 38* | 9 | 2 | -5 | 1
Cc1ccc(C)c(C(=O)Cn2ncc(Cl)c(Cl)c2=O)c1 | 0 | 0 | 67* | · | · | 116* | 59*
COc1ccccc1C(c1nnnn1C(C)(C)C)N1CCCCCC1 (configuration not stated) | -5 | 0 | 32* | · | 22 | 1 | -19
COc1ccc2[nH]c(CN3CCC(CO)(CCOc4ccccc4)CC3)c(C)c2c1 | 0 | 0 | -9 | -1 | -2 | · | ·
CCOc1ccc(CN2CCN(Cc3nc4c(s3)CCCC4)CC2CCO)cc1 (configuration not stated) | 0 | 0 | 3 | · | -16 | · | ·
CN(CCC#N)C(=O)COC(=O)c1ccccc1C(=O)c1ccc(Cl)c([N+](=O)[O-])c1 | -2 | 0 | 55* | -1 | -6 | 112* | 53*
COc1ccc(-c2nnc(NC(=O)C3=COCCO3)o2)cc1 | 0 | 0 | -11 | -15 | -8 | · | ·
O=C(CCn1cnc2ccccc21)N/N=C/C=C/c1ccccc1 | 0 | · | 30* | 12 | 2 | -7 | 0
CCN(CC)S(=O)(=O)c1cc(NC(=O)Cn2ncc(Cl)c(Cl)c2=O)ccc1C | -1 | · | 60* | 2 | -13 | 72* | 46*
COCCOC(=O)C1=C(C)N=C2SCCC(=O)N2C1c1ccc(OC(=O)c2ccco2)cc1 (configuration not stated) | 1 | 0 | 35* | 12 | · | 54* | 52*
CCc1nnc(NC(=O)C=C(C)C)s1 | -2 | 0 | -14 | · | · | · | ·
CCOC(=O)C(NC(=O)CC)(Nc1ccccc1)C(F)(F)F (configuration not stated) | 1 | 0 | 7 | -3 | -12 | · | ·
CC1=CC(=O)C=C(C)C1=NOS(=O)(=O)c1ccccc1 | 1 | 0 | 33* | · | · | 98* | 19
Cc1nsc(Nc2ccc([N+](=O)[O-])cc2)c1C#N | 1 | 0 | -31 | -2 | -18 | · | ·

Screens deposited in PubChem by The Scripps Research Institute Molecular Screening Center.
